Results from PubChem BioAssay (EPA / NIEHS).
Several values for one entry are separate records, joined by “and”; a condition that tells them apart may be missing. Equal entries are not always repeated. Results filed as inconclusive are left out. Some compounds were tested as several samples or in several runs, with calls that do not always agree. Activity calls are given as the source filed them. How the source made its calls: active means hit-call score of the fitted dose curve at least 0.9, where 1 is the maximum; inconclusive means response in the unintended direction; inactive means score below 0.9.

Assays:
[1] = ATG_XTT_Cytotoxicity: Cytotoxicity Assessment in the Attagene TRANS-FACTORIAL HepG2 Assay (AID 2283584);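 on AC50: XTT signal for cell number as viability in transfected HepG2 cells; cells exposed to compound for 24 h before reading; active means loss of viability signal versus DMSO baseline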
How it was run: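 HepG2 cells transiently transfected with GAL4-UAS multiple reporter units, dosed 24 h; cytotoxicity read by XTT as loss of signal versus DMSO baseline.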

[2] = TOX21_p53_BLA_p2_viability: Viability Assessment in the Tox21 HCT-116 p53 Agonism Beta-lactamase Assay, Phase 2 (AID 2283591);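 further: compound exposure lasted 16 h at 37 °C; actives lower the ATP signal meaning cytotoxicity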
How it was run: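 Cytotoxicity readout: CellTiter-Glo ATP luminescence, 30 min at room temperature, after the beta-lactamase read. Cells were HCT116 exposed 16 h at 37C to compounds pin-transferred at 217-fold dilution from DMSO stocks.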

[3] = target: Cellular tumor antigen p53 (Homo sapiens) (UniProt P04637); test: TOX21_p53_BLA_p2_ratio: Tox21 HCT-116 p53 Agonism Beta-lactamase Assay, Ratio, Phase 2 (AID 2283592)
Chain of Cellular tumor antigen p53 (Homo sapiens) (P04637 whole entry, looked up): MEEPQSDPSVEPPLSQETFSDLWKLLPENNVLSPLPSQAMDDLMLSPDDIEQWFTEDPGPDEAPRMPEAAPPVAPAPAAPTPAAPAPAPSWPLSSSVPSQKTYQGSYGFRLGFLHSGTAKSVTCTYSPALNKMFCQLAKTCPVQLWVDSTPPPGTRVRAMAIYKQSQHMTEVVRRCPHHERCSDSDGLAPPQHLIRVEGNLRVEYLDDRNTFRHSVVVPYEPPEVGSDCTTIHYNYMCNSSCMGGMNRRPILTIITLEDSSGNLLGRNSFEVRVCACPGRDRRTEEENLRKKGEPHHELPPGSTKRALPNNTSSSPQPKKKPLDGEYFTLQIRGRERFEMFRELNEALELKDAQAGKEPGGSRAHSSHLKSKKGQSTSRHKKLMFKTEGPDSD
How it was run: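 HCT-116 cells with p53-responsive beta-lactamase reporter, 4000 cells/well, preincubated 5 h, then compound in DMSO (217-fold dilution) for 16 h at 37C. CCF4-AM substrate 2 h at room temperature; 460/530 nm emission ratio fitted upward versus DMSO.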

[4] = TOX21_p53_BLA_p3_viability: Viability Assessment in the Tox21 HCT-116 p53 Agonism Beta-lactamase Assay, Phase 3 (AID 2283593);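 further: cells exposed to compound for 16 h before reading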
How it was run: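 Cellular ATP was quantified by CellTiter-Glo luminescence, read after 30 min at room temperature. Beforehand, HCT116 cells (4000/well) received compound 5 h post-seeding, 217-fold diluted from DMSO, then incubated 16 h at 37C.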

What does the source list for `CC(C)(C)c1cc(CCC(=O)NN)cc(C(C)(C)C)c1O`?
outcome [1]: inactive; outcome [2]: inactive; outcome [3]: inactive

Which outcome [1] does the source give for `O=C(O)CCCCCCCC(=O)O` here?
Its outcome is “inactive”.

And the outcome [2]?
Its outcome is “inactive”.

What about the outcome [3] of the same molecule?
Its outcome is “inactive”.

What about the outcome [4] of the same molecule?
The outcome was “inactive”.

With `CC1(C)[C@@H]2CC[C@@]1(C)[C@H](O)C2` as the molecule, how does the outcome [1] read?
Its outcome is “inactive”.

And the outcome [2]?
Its outcome is “inactive”.

And the outcome [3]?
Its outcome is “inactive”.

What about the outcome [4] of the same molecule?
The outcome was “inactive”.

Which results are given for `NC(=O)NC1NC(=O)NC1=O` (centres undefined)?
outcome [1]: inactive; outcome [2]: inactive; outcome [3]: inactive

With `CC(=O)C(=O)O` as the molecule, how does the outcome [1] read?
The outcome was “inactive”.

And the outcome [2]?
The outcome was “inactive”.

What about the outcome [3] of the same molecule?
Its outcome is “inactive”.

Which outcome [1] does the source give for `CCCCOCCOCCSC#N` here?
The outcome was “inactive”.

And the outcome [2]?
The outcome was “inactive”.

And the outcome [3]?
Its outcome is “inactive”.

With `CC(C)C1CCC(O)CC1` (centres undefined) as the molecule, how does the outcome [1] read?
Its outcome is “inactive”.

What about the outcome [2] of the same molecule?
The outcome was “inactive”.

What about the outcome [3] of the same molecule?
Its outcome is “inactive”.

What about the outcome [4] of the same molecule?
Its outcome is “inactive”.

For `c1ccc2c(c1)c1cccc3ccc4cccc2c4c31`, which outcome [1] is on record?
The outcome was “inactive”.

And the outcome [2]?
The outcome was “inactive”.

And the AC50 [3]?
Its AC50 is 15 µM (active).

And the outcome [3]?
Its outcome is “inactive”.

And the outcome [4]?
The outcome was “inactive”.

For `CC1=CCC(O)(C(C)C)CC1` (centres undefined), which outcome [1] is on record?
Its outcome is “inactive”.

What about the outcome [2] of the same molecule?
The outcome was “inactive”.

What about the outcome [3] of the same molecule?
The outcome was “inactive”.

Which outcome [1] does the source give for `CC(CN1c2ccccc2Sc2ccccc21)N(C)C` (centres undefined) here?
Its outcome is “inactive”.

And the AC50 [2]?
The AC50 was 38.9 µM (active).

And the AC50 [3]?
The AC50 was 43.6 µM (active).

And the outcome [3]?
Its outcome is “inactive”.

Which outcome [1] does the source give for `O=c1[nH]c(=O)n([C@H]2CCCO2)cc1F` here?
Its outcome is “inactive”.

What about the outcome [2] of the same molecule?
Its outcome is “inactive”.

And the outcome [3]?
The outcome was “inactive”.

And the outcome [4]?
Its outcome is “inactive”.

With `CC(=O)[C@H]1CC[C@H]2[C@@H]3CC=C4C[C@@H](O)CC[C@]4(C)[C@H]3CC[C@]12C` as the molecule, how does the outcome [1] read?
Its outcome is “inactive”.

What about the outcome [2] of the same molecule?
The outcome was “inactive”.

And the outcome [3]?
The outcome was “inactive”.

What about the outcome [4] of the same molecule?
Its outcome is “inactive”.

Which results are given for `CCCCCCCCCCCCCOS(=O)(=O)O`?
AC50 [1]: 148 µM (active); AC50 [2]: 82.4 µM (active); AC50 [3]: 85.6 µM (active); outcome [4]: inactive

For `OCCOCCOCCOCCO`, which outcome [1] is on record?
The outcome was “inactive”.

And the outcome [2]?
The outcome was “inactive”.

And the outcome [3]?
The outcome was “inactive”.

What about the outcome [4] of the same molecule?
The outcome was “inactive”.

For `CCN(CC)c1ccc2c(-c3ccccc3C(=O)O)c3ccc(=[N+](CC)CC)cc-3oc2c1`, which outcome [1] is on record?
The outcome was “inactive”.

What about the outcome [2] of the same molecule?
The outcome was “inactive”.

And the outcome [3]?
The outcome was “inactive”.

And the outcome [4]?
The outcome was “inactive”.

With `CC1(CO)CN(c2ccccc2)NC1=O` (centres undefined) as the molecule, how does the outcome [1] read?
The outcome was “inactive”.

What about the outcome [2] of the same molecule?
The outcome was “inactive”.

What about the outcome [3] of the same molecule?
Its outcome is “inactive”.

Which results are given for `C=C(C)C(=O)Nc1ccc(Cl)c(Cl)c1`?
outcome [1]: inactive; outcome [2]: inactive; AC50 [3]: 60.6 µM (active); outcome [3]: inactive; outcome [4]: inactive

Which outcome [1] does the source give for `CC(=O)OCC=Cc1ccccc1` here?
Its outcome is “inactive”.

And the outcome [2]?
The outcome was “inactive”.

What about the outcome [3] of the same molecule?
The outcome was “inactive”.

And the outcome [4]?
The outcome was “inactive”.

For `O=C1OC2(c3cc(Br)c(O)c(Br)c3Oc3c2cc(Br)c(O)c3Br)c2c(Cl)c(Cl)c(Cl)c(Cl)c21`, which outcome [1] is on record?
The outcome was “inactive”.

And the AC50 [2]?
Its AC50 is 46.2 µM (active) and 19.8 µM (active).

What about the AC50 [3] of the same molecule?
The AC50 was 16.8 µM (active).

And the outcome [3]?
Its outcome is “inactive”.

And the AC50 [4]?
Its AC50 is 48.3 µM (active) and 20.9 µM (active).

Which results are given for `CCCc1c(OCCCOc2ccc(OCC(=O)O)cc2)ccc(C(C)=O)c1O`?
outcome [1]: inactive; AC50 [2]: 57 µM (active); AC50 [3]: 63.8 µM (active); outcome [4]: inactive

Which outcome [1] does the source give for `CO[Si](C)(OC)c1ccccc1` here?
The outcome was “inactive”.

What about the outcome [2] of the same molecule?
Its outcome is “inactive”.

And the outcome [3]?
Its outcome is “inactive”.

What about the outcome [4] of the same molecule?
The outcome was “inactive”.

With `CNC[C@H](O)c1cccc(O)c1` as the molecule, how does the outcome [1] read?
The outcome was “inactive”.

What about the outcome [2] of the same molecule?
The outcome was “inactive”.

What about the outcome [3] of the same molecule?
Its outcome is “inactive”.

And the outcome [4]?
The outcome was “inactive”.

Which outcome [1] does the source give for `CCCCC(CC)COC(=O)/C=C\C(=O)OCC(CC)CCCC` (centres undefined) here?
Its outcome is “inactive”.

What about the outcome [2] of the same molecule?
The outcome was “inactive”.

And the outcome [3]?
Its outcome is “inactive”.

What about the outcome [4] of the same molecule?
The outcome was “inactive”.

Which outcome [1] does the source give for `COCCCOc1ccnc(CS(=O)c2nc3ccccc3[nH]2)c1C` (centres undefined) here?
Its outcome is “inactive”.

What about the outcome [2] of the same molecule?
The outcome was “inactive”.

And the outcome [3]?
The outcome was “inactive”.

What about the outcome [4] of the same molecule?
The outcome was “inactive”.

What does the source list for `O=C(Oc1ccccc1)c1ccc(O)cc1`?
outcome [1]: inactive; outcome [2]: inactive; outcome [3]: inactive; outcome [4]: inactive

With `COCCOCCOCCOCCOCCO` as the molecule, how does the outcome [1] read?
Its outcome is “inactive”.

And the outcome [2]?
The outcome was “inactive”.

What about the outcome [3] of the same molecule?
Its outcome is “inactive”.

And the outcome [4]?
The outcome was “inactive”.

Which results are given for `CCn1c2ccccc2c2cc(N)ccc21`?
outcome [1]: inactive; outcome [2]: inactive; AC50 [3]: 65.1 µM (active) and 74.2 µM (active); outcome [3]: inactive; outcome [4]: inactive

For `NCCCCCCN`, which outcome [1] is on record?
The outcome was “inactive”.

What about the outcome [2] of the same molecule?
Its outcome is “inactive”.

What about the outcome [3] of the same molecule?
The outcome was “inactive”.

And the outcome [4]?
Its outcome is “inactive”.

With `CC(=O)OCc1ccc2c(c1)OCO2` as the molecule, how does the outcome [1] read?
The outcome was “inactive”.

And the outcome [2]?
The outcome was “inactive”.

And the outcome [3]?
Its outcome is “inactive”.

What about the outcome [4] of the same molecule?
Its outcome is “inactive”.

With `CCCCCC(CO)CCC` (centres undefined) as the molecule, how does the outcome [1] read?
The outcome was “inactive”.

And the outcome [3]?
The outcome was “inactive”.

With `C=C(C)[C@@H]1CCC2=CC(=O)C[C@@H](C)[C@]2(C)C1` as the molecule, how does the outcome [1] read?
The outcome was “inactive”.

And the outcome [3]?
The outcome was “inactive”.

Which results are given for `CC1=CCC2C(C1)C2(C)C` (centres undefined)?
outcome [1]: inactive; outcome [3]: inactive

For `O=C(O)C[C@H](O)C[C@H](O)/C=C/c1c(C2CC2)nc2ccccc2c1-c1ccc(F)cc1`, which outcome [1] is on record?
The outcome was “inactive”.

And the outcome [3]?
The outcome was “inactive”.

What does the source list for `CCC(C)(O)CCC=C(C)C` (centres undefined)?
outcome [1]: inactive; outcome [3]: inactive

With `CCCCc1ccc(N)cc1` as the molecule, how does the outcome [1] read?
The outcome was “inactive”.

What about the outcome [2] of the same molecule?
The outcome was “inactive”.

What about the outcome [4] of the same molecule?
Its outcome is “inactive”.

What does the source list for `BrC1CCC(Br)C(Br)CCC(Br)C(Br)CCC1Br` (centres undefined)?
outcome [1]: inactive; AC50 [2]: 18.1 µM (active) and 18.2 µM (active); AC50 [3]: 53.1 µM (active) and 45.9 µM (active); AC50 [4]: 15.1 µM (active); outcome [4]: inactive

Which results are given for `O=Cc1ccc(Cl)c([N+](=O)[O-])c1`?
outcome [1]: inactive; outcome [3]: inactive

For `C=CC(=O)OCC(O)COc1ccccc1` (centres undefined), which outcome [1] is on record?
The outcome was “inactive”.

What about the AC50 [2] of the same molecule?
The AC50 was 45.5 µM (active).

What about the AC50 [4] of the same molecule?
Its AC50 is 75.6 µM (active).

What does the source list for `Cc1ncc([N+](=O)[O-])n1C`?
outcome [1]: inactive; outcome [3]: inactive

With `ClCCCl` as the molecule, how does the outcome [1] read?
Its outcome is “inactive”.

What about the outcome [3] of the same molecule?
The outcome was “inactive”.

Which AC50 [1] does the source give for `C=CC(=O)OCCn1c(=O)n(CCOC(=O)C=C)c(=O)n(CCOC(=O)C=C)c1=O` here?
Its AC50 is 71 µM (active).

What about the AC50 [2] of the same molecule?
Its AC50 is 46.1 µM (active).

And the outcome [4]?
Its outcome is “inactive”.

What does the source list for `C=C(C)C(=O)OCCOC(=O)CC(C)=O`?
outcome [1]: inactive; outcome [3]: inactive

Which outcome [1] does the source give for `NNc1nc(-c2ccc(N)cc2)cs1` here?
Its outcome is “inactive”.

What about the outcome [3] of the same molecule?
The outcome was “inactive”.

Which results are given for `COc1ccc(Cl)cc1C`?
outcome [1]: inactive; outcome [3]: inactive

What does the source list for `CC(C)[C@@H]1CC[C@@H](C)CC1=O`?
outcome [1]: inactive; outcome [3]: inactive

Which results are given for `CC(C)(C)c1n[nH]c(=S)n(N)c1=O`?
outcome [1]: inactive; outcome [3]: inactive

With `Cc1ccccc1C=O` as the molecule, how does the outcome [1] read?
The outcome was “inactive”.

And the outcome [2]?
Its outcome is “inactive”.

What about the outcome [4] of the same molecule?
Its outcome is “inactive”.

What does the source list for `O=C1CCCCCCCCCCOCCCCO1`?
outcome [1]: inactive; outcome [3]: inactive
